# Laboratory results published in ChEMBL document CHEMBL4513216, “Probing the Open Global Health Chemical Diversity Library for Multistage-Active Starting Points for Next-Generation Antimalarials” (ACS Infect Dis, 2020).
# Hit rate of the full screen: of about 69,000 compounds, about 8,600 (12%) showed an effect of 50% or more. The entries come from a sample that favours strong results as a whole.
# Tested on: Plasmodium berghei
# Assay: Screen against P. berghei liver stage (PbLuc), transformed with Luciferase, at 10uM
# Assay type: functional, HepG2
# Settings: tested at 10 uM
row,SMILES,INHIBITION [%]
1,CC(C)c1ccc(OCC(=O)N2CCOCC2c2ncon2)cc1 (centres undefined),-50.8
2,N#Cc1ccc(C(=O)N2CCC(Oc3ccc(C#N)cn3)CC2)cc1,32.2
3,CCn1c(=O)c2sccc2n(CC(=O)Nc2cccc(Cl)c2)c1=O,33.3
4,CC(=O)Cc1c(C)nn(-c2cncc(C(N)=O)c2)c1C,-27.5
5,CS(=O)(=O)c1ccc(C(=O)NCc2nc3cc(F)ccc3[nH]2)cc1,52.2
6,Cn1ncnc1CNc1ccccc1C(=O)NC(C)(C)C,1.2
7,O=C(O)CSc1nnc(-c2cn[nH]c2)n1-c1ccccc1Cl,9.87
8,CCc1onc(C)c1C(=O)N1CCC(c2cc3ncccc3cn2)CC1,17.1
9,CNc1ncc(CN(C)Cc2cc(O)c3cc(C)cc(C)c3n2)cn1,35.5
10,Cc1noc([C@H]2CC[C@@H]3[C@@H](CCN3c3ncccn3)O2)n1,51.4
11,CC(C)n1cnnc1CCNCc1cn(CCC(N)=O)c2ccccc12,6.94
12,Cn1cc(S(=O)(=O)N(Cc2ccc(F)cc2F)C2CC2)cc1C(N)=O,40.9
13,O=C(Nc1cccc(CN2CCOC2=O)c1)N1CCCC1,53.8
14,Cn1ncc2c(NCCOc3ccc(F)cc3)nc(C3CCCC3)nc21,77.1
15,N#Cc1ccc(NCCS(=O)(=O)N2CCc3ccccc32)nc1,14
16,O=C(NC1CCN(c2ccccc2OC(F)F)C1)c1c[nH]nn1 (centres undefined),-39.7
17,CN1CCN(c2cccc(Cl)c2CNCCS(C)(=O)=O)CC1,19.9
18,Cc1noc(C(C)C)c1C(=O)NCc1cccnc1,34.7
19,CCO[C@@H]1CCN(C(=O)c2cscn2)[C@@H]1Cc1cnn(C)c1,37.5
20,Cc1ccccc1-c1noc(CN2CCC(c3ccn[nH]3)CC2)n1,-7.46
21,CC(CO)NC(=O)c1ccc(NCc2ccccc2)cc1 (centres undefined),19.8
22,O=C(CCc1ccccc1)N1CCCCC1C1OCCO1 (centres undefined),72.1
23,Cn1cc(N2CCCC(NCc3cccc4c3OCCCO4)C2)cn1 (centres undefined),11.1
24,Cc1nn(CN(CC2CCOC2)C2CC2)c(=O)c2ccccc12 (centres undefined),8.86
25,Cc1ccnc(N2CCC(OCCN3CCCCC3)C2)n1 (centres undefined),48.9
26,NCC(=O)N1CCCCC1c1ccc(F)cc1 (centres undefined),74

row,SMILES,INHIBITION [%]
1,CN(CCC#N)C(=O)CN1CCCC1c1ccsc1 (centres undefined),10.5
2,CCc1cccc(C)c1NC(=O)c1ccccc1N(C)S(C)(=O)=O,25.8
3,Fc1cccc2[nH]c(CN3CCc4cncnc4C3)nc12,52.8
4,Cc1cnccc1CCNC(=O)Nc1cnc(N(C)C)nc1,42.3
5,Cn1ccnc1-c1ccc(NCC2COc3ccccc3O2)nn1 (centres undefined),-9.17
6,CCc1nnc(CN(C)c2nc(C(C)C)nc3c2cnn3C)o1,53.5
7,Cc1nc(S(=O)(=O)N2CCC3(CCCCC3)C2)cn1C,-9.2
8,c1ccc(-c2cc(CN3C[C@H]4CC[C@H]3C4)on2)cc1,-0.27
9,CNS(=O)(=O)c1cnccc1N1CCN(C(C)C)CC1,-5.26
10,CCC(CO)N(Cc1ccc(C(=O)O)cc1)Cc1ccsc1 (centres undefined),15
11,OC1(CNCCN2CCc3ccccc32)CNCCOC1 (centres undefined),36.1
12,O=C1CC2(CCN(c3nncs3)C2)CN1c1ccc2c(c1)OCCO2 (centres undefined),-7.29
13,CCN1C[C@@H]2CN(c3cc(OC)ncn3)CCC[C@]2(C(=O)O)C1,47.5
14,COc1ccc(C(C)NCc2ccsc2)cc1Cn1cccn1 (centres undefined),10.6
15,COC(=O)c1ccc(S(=O)(=O)NC2CNC(=O)C2)cc1 (centres undefined),60.6
16,CN(C)CCn1c2c(ccc1=O)CC(NCc1cnn(C)c1)CC2 (centres undefined),31.2
17,CCS(=O)(=O)N1CC[C@]2(C[C@@H](OCC3CC3)CO2)C1,15.1
18,CC(C)C(=O)N1CCN(Cc2csc(-c3ccccn3)n2)CC1,47.4
19,Cc1ccc(OCC2CCCN(CC3CCOCC3)C2)cc1 (centres undefined),51.1
20,CC1COCCN1C(=O)c1ccc(=O)n(CCOc2ccccc2)n1 (centres undefined),4.41
21,OC1(CNCCCN2CCc3ccccc32)CCNC1 (centres undefined),30.7
22,c1ccc(-c2nc(CN3CCOC(Cn4cccn4)C3)co2)cc1 (centres undefined),22.3
23,CC(C(=O)N1CCc2ccccc2C1)N(C)Cc1cscn1 (centres undefined),32.9
24,Cn1c(C(=O)N2CCOCC2)nc2c1CCN(c1ncccn1)C2,14.2
25,Cc1nccn1-c1cccc(C2CCCN2S(=O)(=O)N(C)C)n1 (centres undefined),53
26,Cn1nc(C2CCNCC2)c2c(C(=O)NC3CC3)cc(C3CC3)nc21,59.8

row,SMILES,INHIBITION [%]
1,NC(=O)C1(Cc2ccc(-c3ccccc3)cc2)CCCNC1 (centres undefined),-0.232
2,Cc1ccc2cc(C(=O)N3CCN(C(=O)N(C)C)CC3)ccc2n1,70.3
3,COCCN1C[C@@H](C)[C@@]2(COCCN(C(=O)c3cnc(C)cn3)C2)C1,8.57
4,CNC(=O)COC(=O)c1ccn(-c2ccc(Cl)c(Cl)c2)n1,35.7
5,CC1CCCCN1CCNC(=O)c1ccn(-c2ccccc2)n1 (centres undefined),7.12
6,Cn1cccc1C(=O)N1CC[C@H]2[C@@H]1CCC(=O)N2c1ccccc1,43.8
7,CCN1CC(C(=O)NCCn2cccc2)CC1=O (centres undefined),43.9
8,COCCCN1CCN([C@@H]2c3ccccc3C3(CCNCC3)[C@H]2O)CC1,58.1
9,COCCNC(=O)c1cc2c(s1)CCN2S(C)(=O)=O,6.55
10,O=C(O)COc1ccc(Cl)cc1CN1CCC2(CCOCC2)CC1,64.5
11,COC(=O)CN1CCN(c2nc3c(s2)c(C)nn3C)C(C)C1=O (centres undefined),52.9
12,COCC(=O)NCCC(=O)N1CCN(S(=O)(=O)c2ccc(Br)cc2)CC1,68.4
13,Cc1noc(C)c1-c1cccc(CC2CCN(C(=O)c3cc[nH]n3)C2)n1 (centres undefined),46.1
14,COc1ccc(F)cc1-n1cnc(CCNC(C)=O)c1,35.1
15,Cc1nc(C2CCCN(C(=O)c3ccncc3)C2)c2sccn12 (centres undefined),35.2
16,CN1C(=O)C2(NC(=O)c3ccccc3O2)c2ccccc21 (centres undefined),34
17,CCOc1ccc(C(=O)N2CCCC2Cn2cc(C)cn2)cn1 (centres undefined),28.55
18,c1nc2n(c1CN1CCCCC1)CCN(C1CCOC1)CC2 (centres undefined),-33.9
19,Cc1ncc(CN2CCOC(c3ccc(-c4cnn(C)c4)cn3)C2)s1 (centres undefined),-6.92
20,CCc1oc(C(=O)NCCSc2ncn[nH]2)cc1CN1CCCC1,37.9
21,Cc1c[nH]nc1C1CCCCN1C(=O)CNS(C)(=O)=O (centres undefined),48.6
22,CC(=O)c1cccc(OCC(=O)NS(=O)(=O)c2cccs2)c1,2.97
23,Cc1ccc(C(=O)N2CCC3(CC2)NC(=O)CC3c2ccccc2)cn1 (centres undefined),-16.2
24,CC(C)n1nc(CN2CCCC2=O)c2c1CN(C(=O)c1ccno1)C2,27.5
25,CNC(=O)Cn1c(-c2ccco2)nn(-c2ccccc2OC)c1=O,59.5
26,COc1ccc(-c2ccnc(N)c2)c(C)c1,29.1

row,SMILES,INHIBITION [%]
1,CN(C)CCN1CCOCC2(C1)CN(Cc1ccsc1)CCO2 (centres undefined),25.6
2,Cc1cc(C)n(CC2CCCCN2C(=O)c2ccc3[nH]nnc3c2)n1 (centres undefined),20.9
3,COCC1c2c(cnn2C)CCN1Cc1ccc(F)cc1 (centres undefined),21.6
4,CCc1cc2c(N3CCCC(c4ccn[nH]4)C3)ncnc2s1 (centres undefined),-1.76
5,O=S(=O)(Cc1c(F)cccc1Cl)Cc1nnnn1C1CC1,25.8
6,O=C1CCC2(CCCN(Cc3nccs3)C2)N1CC1CC1 (centres undefined),36.9
7,c1csc(CN2Cc3nc(CN4CCCC4)oc3C2)c1,33.5
8,Cc1nc(C)n(C2CCCN(C(=O)CCc3cscn3)C2)n1 (centres undefined),37.9
9,O=S1(=O)COCCN1Cc1ccc(F)cc1Cl,33.9
10,Cc1cc(C(=O)NCCC(=O)N2CCCc3ccccc32)no1,1.51
11,Cc1cnc(N2CCOCC3(CCN(c4ccccn4)C3)C2)nc1 (centres undefined),34.4
12,Cc1cc(C(=O)NCCN2CCCCC2)nn1C(C)(C)C,-22.3
13,O=C(c1ccc2cc[nH]c2c1)N1CCC(Nc2cccnn2)CC1,11.4
14,CC(C)NC(=O)Nc1ccc(CNCc2cccc(C#N)c2)cc1,43.7
15,O=C(Cn1cnc2ccsc2c1=O)c1ccc2c(c1)OCCO2,-73.1
16,O=C(c1ccco1)N1CC[C@H]2[C@H]1CCN2CC1CCOCC1,25
17,OC(CNCCc1nnc2ccccn12)c1ccc2c(c1)OCO2 (centres undefined),-20.5
18,CCS(=O)(=O)N1CCc2c(COC)cncc2C1,23.1
19,N#Cc1ccccc1N1CCCN(C(=O)CCc2ccco2)CC1,-2.53
20,Cc1noc(C)c1CN(C)C(=O)c1n[nH]c(N)c1-c1ccccc1,-3.96
21,CC(C)N(CC(=O)O)Cc1cccc(Br)c1,13.2
22,O=C(Nc1nnc(C2CC2)s1)NC1CCOc2ccccc21 (centres undefined),54.4
23,CCCN1CCC(c2nc3ccc(-c4cccc(OC)c4)cn3n2)CC1,82.9
24,Cc1cc(N2CCCN(C(=O)Cc3cc(F)cc(F)c3)CC2)ccn1,28.7
25,Cc1cc(C(=O)N2CCCC2CN2CCCC2)no1 (centres undefined),61.1
26,NC(=O)c1cccc(CCNCc2cnc(-c3cccs3)s2)c1,74
